Screening data as filed in PubChem.
Hits are enriched below; roughly 1.2% of the tested compounds scored in any of these assays.
Avidin bead fluor = avidin bead compound fluorescence profile; Avidin beads, compound fluorescence 488/530 nm, flow cytometry; stronger effect = higher value; 0.38% of 220,000 active; fluorescence (KMESF) at 10 µM; in the data active = fluorescence above about 47
RGS7-Gao reg = human RGS7-Galphao interaction regulation; 0.35% of 220,000 active; binding response (% of control), % at 10 µM; P09471; Multiplexed bead flow cytometry, RGS7-Galphao binding; actives lie on both sides; in the data active = binding response below about 49% or above about 150%; inconclusive = no clear call, values can overlap the other calls; inactive = in between;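 also: fluorescent Galphao held in activated GDP-AlF4 state binding bead-coupled RGS7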
Target sequence (P09471 whole entry, looked up): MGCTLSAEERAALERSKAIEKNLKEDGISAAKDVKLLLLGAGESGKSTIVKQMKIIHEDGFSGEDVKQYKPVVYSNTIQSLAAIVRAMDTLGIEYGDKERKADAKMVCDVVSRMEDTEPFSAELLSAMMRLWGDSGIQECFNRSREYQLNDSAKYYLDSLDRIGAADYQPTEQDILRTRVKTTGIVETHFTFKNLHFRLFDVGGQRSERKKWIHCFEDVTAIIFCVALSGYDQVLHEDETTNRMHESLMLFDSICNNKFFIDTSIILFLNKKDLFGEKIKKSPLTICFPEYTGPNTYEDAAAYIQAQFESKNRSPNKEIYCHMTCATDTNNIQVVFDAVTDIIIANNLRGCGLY
RGS16-Gao = regulators of human RGS16-Galphao interaction. binding response (% of control), % at 10 µM. 0.38% of 220,000 active. O15492+P09471. bead-based flow cytometry RGS16-Galphao binding, fluorescence; actives lie on both sides;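 also: Galphao activated by GDP with aluminum fluoride before binding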
Target sequence (O15492 whole entry, looked up): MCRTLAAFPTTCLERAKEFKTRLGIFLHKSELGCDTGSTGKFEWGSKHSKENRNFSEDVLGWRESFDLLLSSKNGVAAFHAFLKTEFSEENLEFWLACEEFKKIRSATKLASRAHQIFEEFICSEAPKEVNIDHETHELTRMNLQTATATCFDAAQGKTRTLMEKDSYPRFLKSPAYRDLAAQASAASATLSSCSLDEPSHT
Target sequence (P09471 whole entry, looked up): as the sequence (P09471 whole entry, looked up) above
RGS4-Gao reg = human RGS4-Galphao interaction regulation; P09471; 0.33% of 220,000 active; binding response (% of control), % at 10 µM; AID 1415; Multiplexed bead flow cytometry, RGS4-Galphao binding; actives lie on both sides; in the data active = binding response below about 49% or above about 150%; inactive = in between;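 also: fluorescent Galphao activated with aluminum fluoride binding bead-coupled RGS4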
RGS8-Gao reg = regulators of human RGS8-Galphao interaction; P09471; multiplexed bead flow cytometry, RGS8-Galphao binding; actives lie on both sides; response (percent of control binding), % at 10 µM; 0.34% of 220,000 active; AID 1423; in the data active = response below about 60% or above about 140%; inactive = in between;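 also: Galphao activated as the GDP aluminium fluoride complex binding bead-coupled RGS8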
GSH bead fluor = GSH bead compound fluorescence profile. GSH beads flow cytometry, compound fluorescence 488/530 nm; stronger effect = higher value. fluorescence (KMESF) at 10 µM. 0.25% of 190,000 active. AID 1776; in the data active = fluorescence above about 89;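 also: glutathione beads carrying GST-tagged Bcl family fusion proteins plus one bare bead set; values are compound well signal with DMSO vehicle wells as background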
RGS-Gao = modulates binding between human RGS4 and Galphao; shares compounds with RGS16-Gao; multiplexed bead flow cytometry, RGS–Galpha-o binding; RGS4–Galpha-o binding response, % at 10 µM; 99% of 1,600 active;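 also: fluorescently labeled Galpha-o bound to GDP with aluminium fluoride binding biotinylated RGS beads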
Avidin counter = interferes with biotinylated probe binding to avidin beads; shares compounds with RGS16-Gao; streptavidin beads, fluorescein-biotin binding, flow cytometry; inhibition, % at 10 µM; 1,700 tested, under 10 active;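 active = inhibition above 50%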;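 also: median green fluorescence of gated singlet beads compared with DMSO control wells; 0% = DMSO wells and 100% = complete loss of bead fluorescence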
RGS8-Gao single = confirmation of regulators of human RGS8-Galphao interaction; bead-based flow cytometry RGS8-Galphao binding, fluorescence; actives lie on both sides; AID 1836; 3% of 1,700 active; binding response (% of control), % at 10 µM; shares compounds with RGS16-Gao; in the data active = binding response below about 72% or above about 130%; inactive = in between;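 also: Galphao activated as GDP AlF4 complex before binding bead RGS8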
RGS7-Gao confirm = RGS7-Galphao interaction regulation, single point confirmation | shares compounds with RGS16-Gao | bead-based flow cytometry RGS7-Galphao binding; actives lie on both sides | response (percent of control binding), % at 10 µM | 7.8% of 1,700 active | AID 1837; in the data active = response below about 75% or above about 130%; inactive = in between;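 also: fluorescent Galphao activated with GDP and aluminum fluoride binding bead-coupled RGS7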
RGS16-Gao single = RGS16-Galphao interaction regulation, single point confirmation. 4% of 1,700 active. response (% of control binding), % at 10 µM. bead-based flow cytometry, RGS16-Galphao binding; actives lie on both sides. shares compounds with RGS16-Gao; in the data active = response below about 74% or above about 130%; inactive = in between;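 also: Galphao activated as the GDP aluminium fluoride complex binding bead-coupled RGS16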
RGS4-Gao confirm = confirmation of regulators of human RGS4-Galphao interaction; binding response (% of control), % at 10 µM; RGS4-Galphao binding, multiplexed bead flow cytometry; actives lie on both sides; 4% of 1,700 active; shares compounds with RGS16-Gao; in the data active = binding response below about 74% or above about 130%; inactive = in between
RGS19-Gao single = confirmation of regulators of human RGS19-Galphao interaction; 5% of 1,700 active; shares compounds with RGS16-Gao; response (percent of control binding), % at 10 µM; AID 1841; bead-based flow cytometry RGS19-Galphao binding; actives lie on both sides; in the data active = response below about 50% or above about 160%; inactive = in between;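 also: 100% = no compound control and 0% = blank background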
* hit, by the source's call; ? = inconclusive; / = not tested or not shown; [ ] = dose if it differs, or a comment. Unless noted, no rule for the calls is given here.

SMILES | Avidin bead fluor | RGS7-Gao reg | RGS16-Gao | RGS4-Gao reg | RGS8-Gao reg | GSH bead fluor | Avidin counter | RGS8-Gao single | RGS7-Gao confirm | RGS16-Gao single | RGS4-Gao confirm | RGS19-Gao single | others
Cc1c(Cl)cccc1NC(=O)CC(C(=O)O)C1CCCO1 (stereo not drawn) | 5 | 129.8 | 322.6 | 136.4 | 147.6*[activator] | 14 | -1.3 | 106.5 | 113.0 | 108.9 | 106.4 | 96.1 | RGS-Gao=136.4*
O=C(O)CC1SC(N/N=C/c2ccc(Br)cc2)NC1=O (stereo not drawn) | 11 | ? | 99.2 | 100.1 | 100.5 | 12 | / | / | / | / | / | /
Cc1ccccc1OCc1csc(N)n1 | 9 | ? | 100.1 | 100.0 | 101.3 | 13 | / | / | / | / | / | /
Cn1cccc1CC(=O)NNC(=S)NC(=O)c1ccc(F)cc1 | 6 | ? | 103.5 | 104.7 | 101.0 | / | / | / | / | / | / | /
NC(=O)[C@H]1CC2(CC(c3cccc(NC(=O)COc4ccc(Cl)cc4)c3)=NO2)CN1C(=O)Cc1ccc([N+](=O)[O-])cc1 (stereo partly drawn) | 8 | ? | 106.7 | 104.4 | 103.7 | / | / | / | / | / | / | /
COc1ccc(CCNC(=O)CN(C)S(=O)(=O)c2ccc(Br)s2)cc1OC | 6 | 99.9 | 241.1*[activator] | 103.2 | 123.9 | 25 | -0.1 | 97.9 | 103.4 | 102.6 | 102.6 | 112.2 | RGS-Gao=103.2*
O=c1[nH]c(C2CCCN(S(=O)(=O)c3ccc(F)cc3)C2)nc2c1nnn2Cc1ccccc1 (stereo not drawn) | 10 | 104.7 | 105.9 | 106.3 | 102.8 | 14 | / | / | / | / | / | /
FC(F)(F)c1cccc(NC(=S)Nc2cccc(NC(=S)Nc3cccc(C(F)(F)F)c3)n2)c1 | 3 | ? | 94.8 | 97.8 | 99.9 | / | / | / | / | / | / | /
C/C(=N/NC(=O)c1cc(-c2ccc(Br)s2)[nH]n1)c1ccco1 | 10 | 104.3 | 113.8 | 104.4 | 106.2 | 32 | / | / | / | / | / | /
O=S(=O)(O)c1nc2ccccc2n1Cc1ccccc1 | 30 | 99.5 | 98.0 | 97.0 | 98.6 | 13 | / | / | / | / | / | /
COc1ccc(NC(=O)Cn2nnc(-c3ccccc3NC(=O)c3ccco3)n2)cc1 | 35 | 105.2 | 102.8 | 105.9 | 103.1 | 14 | / | / | / | / | / | /
Cc1ccc2c(c1)C1CN(C)CCC1N2Sc1ccccc1[N+](=O)[O-] (stereo not drawn) | 9 | ? | 104.6 | 102.7 | 100.5 | / | / | / | / | / | / | /
COc1ccc(C(CC(=O)O)NS(=O)(=O)c2ccc(C)cc2)cc1 (stereo not drawn) | 32 | 101.3 | 97.4 | 98.7 | 99.5 | 17 | / | / | / | / | / | /
COc1cccc(/C=N/n2c(-c3cc(C)[nH]n3)n[nH]c2=S)c1O | 7 | ? | 99.1 | 98.4 | 100.8 | / | / | / | / | / | / | /
Nc1ccc2oc3ccc(N)cc3c(=O)c2c1 | 0 | -13.3* | 53.6 | 5.6* | 44.4* | 8 | 3.0 | 104.2 | 103.6 | 105.8 | 110.0 | 105.5
O=C(CN1C(=O)C2CC=CCC2C1=O)Nc1nc2ccccc2s1 (stereo not drawn) | 10 | 98.3 | 99.4 | 100.5 | 100.8 | 13 | / | / | / | / | / | /
COc1ccccc1N1CCN(S(=O)(=O)CC23CCC(CC2=O)C3(C)C)CC1 (stereo not drawn) | 0 | 17.1* | 14.4* | 23.3* | 14.9* | 30 | -0.4 | 98.8 | 100.9 | 98.4 | 95.6 | 70.5
COc1ccc(-n2nc(C(=O)NCC(=O)Nc3ccccn3)c3ccccc3c2=O)cc1Cl | 40 | 109.8 | 161.3 | 167.0*[activator] | 105.6 | 19 | 2.4 | 101.7 | 98.4 | 100.2 | 95.7 | 101.8
COc1cc(/C=N/NC(=O)Cn2ccc(C(F)(F)F)n2)cc(OC)c1OC | 2 | 23.3* | 14.2* | 31.1* | 20.0* | 14 | 0.4 | 104.3 | 98.0 | 104.8 | 99.8 | 94.0
CC(C)(O)C1=NOC(c2ccccc2)C1 (stereo not drawn) | 200* | 337.9*[activator] | 114.3 | 132.9 | 98.5 | 25 | -0.4 | 103.4 | 101.8 | 101.6 | 102.7 | 108.7 | RGS-Gao=132.9*
Cc1ccc(NC(=O)Nc2cccs2)cc1 | 12 | 98.8 | 97.4 | 99.6 | 100.4 | 31 | / | / | / | / | / | /
Cc1ccc(NC2(c3nnnn3-c3c(C)cccc3C)CCCCC2)cc1 | 13 | 112.4 | 280.8*[activator] | 116.1 | 135.1 | 4 | -0.7 | 97.8 | 93.0 | 98.7 | 96.6 | 98.5 | RGS-Gao=116.1*
Cc1ccc(S(=O)(=O)c2c[nH]c3cc4c(cc3c2=O)OCO4)cc1 | 8 | ? | 97.3 | 102.6 | 99.3 | / | / | / | / | / | / | /
Cn1ccnc1SCC(=O)n1c2c(c3ccccc31)CCCC2 | 1 | 59.9 | 16.4 | 59.9 | 54.9* | 9 | 0.1 | 99.9 | 93.6 | 100.8 | 96.1 | 96.9 | RGS-Gao=59.9*
CCOc1c(CNc2nnnn2C)cccc1OC | 11 | 94.2 | 106.8 | 103.0 | 104.0 | 10 | / | / | / | / | / | /
SMILES | Avidin bead fluor | RGS7-Gao reg | RGS16-Gao | RGS4-Gao reg | RGS8-Gao reg | GSH bead fluor | Avidin counter | RGS8-Gao single | RGS7-Gao confirm | RGS16-Gao single | RGS4-Gao confirm | RGS19-Gao single | others
CNC(=O)NC(=O)COC(=O)c1ccccc1OCc1ccccc1 | 11 | ? | 101.6 | 101.9 | 102.3 | 13 | / | / | / | / | / | /
Cc1sc2ncn(CC(=O)NCCCC(=O)N3CCN(Cc4ccc5c(c4)OCO5)CC3)c(=O)c2c1C | 10 | ? | 100.1 | 101.3 | 100.7 | 14 | / | / | / | / | / | /
O=C(NCc1cccnc1)c1ccccc1Br | 14 | 101.0 | 101.6 | 101.6 | 99.3 | 22 | / | / | / | / | / | /
CCOC(=O)COc1nc(-c2ccc(Cl)cc2)cc(-c2ccco2)c1C#N | 82* | ? | 155.4 | 177.3*[activator] | 110.1 | / | 0.3 | 100.0 | 98.1 | 100.2 | 99.5 | 93.3
O=C(CSCc1ccc([N+](=O)[O-])cc1)Nc1ccccc1C(=O)O | 12 | 98.3 | 102.0 | 102.2 | 99.1 | 19 | / | / | / | / | / | /
NC(=O)COC(=O)c1cc(Cl)cc(Cl)c1N | 9 | 92.5 | 97.2 | 98.0 | 99.8 | 10 | / | / | / | / | / | /
NC(=O)N=Nc1c2[nH]c3ccccc3nc-2c2ccccc12 | 3 | ? | 102.3 | 102.8 | 98.0 | / | / | / | / | / | / | /
